Nrf2 block: Nrf2 qHTS screen for inhibitors; A549 ARE-Fluc reporter, luciferase luminescence, 18-24 h; Potency, µM (series often up to 46 µM), inactives show at the highest dose activity change, negative = inhibition, actives largely listed as inhibitors; 2.1% of 360,000 active; also: potency is read from the fitted curve at half-maximal effect; % is scaled to controls: 0 for no effect and ±100 for the full control effect; nearly all actives have a fitted effect of over 60% in size
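A549 ARE_Fluc cells, 5000/well, 5% FBS OPTI-MEM; compounds in dose-response, 18-24 h at 37 °C/5% CO2; CellTiter-Fluor viability read (Ex 405/Em 525), then BugLite luciferase luminescence = Nrf2 activity.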
Nrf2 ARE act: qHTS of Nrf2 Activators. AREc32 ARE-luciferase reporter (MCF7-derived line), luminescence, 24 h. Potency, µM (doses to about 46.1 µM), inactives show at the highest dose activation, hits mostly activators. 0.31% of 410,000 active. AID 624171, 2012; also: potency is read from the fitted curve at half-maximal effect; % of control where 0% means no effect; nearly all actives have a fitted effect of over 65% in size
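Nrf2 activation is followed as ARE-luciferase induction in the AREc32 line after one day of compound treatment; luminescence is read with Steady-Glo.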
miR-21 act: qHTS Assay for Modulators of miRNAs and/orActivators of miR-21 | Potency, µM (top dose mostly 38.3 µM), without a hit: at the highest dose activity change, positive = activation, hits mostly activators | AID 2288, 2010 | HeLa miR-21 FLuc reporter, luciferase, 48 h | 340,000 tested, under 10 active;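 also: % of control where 0% means no effect; miR-21 action dims this reporter so a rising signal means less miR-21 action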
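HeLa cells stably expressing CMV-driven firefly luciferase with a downstream miR-21 binding sequence, endogenously expressing miR-21, were treated with titrations (up to about 40uM final) for 48 hours at 37 degree Celsius. Luciferase luminescence was read after lysis.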
A549 viability: Nrf2 qHTS screen for inhibitors: counterscreen for cytotoxicity; Potency, µM (titrated, usually from 46 µM), inactives show at the top dose activity change, negative = cytotoxicity, most hits filed as inhibitors; A549 ARE-Fluc cells, CellTiter-Fluor viability, 18-24 h; 0.16% of 390,000 active; AID 504648, 2011; also: potency is read from the fitted curve at half-maximal effect; % is scaled to controls: 0 for no effect and ±100 for the full control effect
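A549 ARE_Fluc cells in 5% FBS OPTI-MEM were exposed to compounds in concentration-response for 18-24 h at 37 deg C. Viability was read by CellTiter-Fluor fluorescence (Ex 405/Em 525) after 30 min, before the luciferase read.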
PI4K2A block: qHTS for small molecular inhibitors of PI4K2A; Phosphatidylinositol 4-kinase type 2-alpha (Homo sapiens), Q9BTU6; purified PI4K2A, ADP-Glo luminescence, 1 h; hits give low values; activity change, negative = inhibition, % at 76.9 µM; 0.13% of 420,000 active; AID 1346378, 2018; in the data active = activity change below about -50%; inconclusive = mostly about -30% to -49%;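 also: -100% = wells without enzyme as full effect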
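ADP-Glo luminescence measured ADP generated by PI4K2A enzyme (4 ug/mL before mixing) with 1.2 mM PI substrate (pre-mix) and 300 microM ATP (pre-mix). Tris pH7.5 buffer with MgCl2, Triton X-100; 1 h reaction at ambient temperature.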
GALK inh: qHTS Assay for Inhibitors of Human Galactokinase (GALK); P51570; Purified GALK, Kinase-Glo residual ATP luminescence; Potency, µM (top dose mostly 57.5 µM), for inactives: at the top dose activity change, negative = inhibition, hits mostly inhibitors; 0.007% of 270,000 active; also: potency is read from the fitted curve at half-maximal effect; % is scaled to controls: 0 for no effect and ±100 for the full control effect
Target sequence (P51570 whole entry, looked up): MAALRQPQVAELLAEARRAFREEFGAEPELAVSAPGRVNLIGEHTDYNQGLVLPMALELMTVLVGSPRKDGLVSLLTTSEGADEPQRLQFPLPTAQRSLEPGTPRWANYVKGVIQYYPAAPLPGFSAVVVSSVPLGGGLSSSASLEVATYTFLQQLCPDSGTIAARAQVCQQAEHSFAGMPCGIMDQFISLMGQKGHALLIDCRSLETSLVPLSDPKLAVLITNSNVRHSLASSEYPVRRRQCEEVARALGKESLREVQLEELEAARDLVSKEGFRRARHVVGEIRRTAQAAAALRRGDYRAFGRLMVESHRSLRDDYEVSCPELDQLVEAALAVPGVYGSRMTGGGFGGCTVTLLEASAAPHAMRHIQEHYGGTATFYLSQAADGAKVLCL
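GALK at 5 nM final was combined with compound, 35 uM ATP and 100 uM galactose in HEPES pH8.0 with MgCl2 and DTT. The reaction ran one hour at room temperature before luminescent ATP detection.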
The depositor's hits bear a star; ? = inconclusive; / = not tested or not shown; ! = not active in a repeat; [ ] = another dose, or the depositor's remark. A selection: hits, their analogues and other compounds. The true share with any hit is near 2.2%. Unless noted, calls follow the shape of the dose curve; as a rule, active = well fitted curve in the direction sought with a large enough effect; inconclusive = small, poorly fitted or top-dose-only effect, or another doubt; inactive = no such curve, though single readings can be large; an effect the other way counts as inactive or inconclusive.

SMILES | Nrf2 block | Nrf2 ARE act | miR-21 act | A549 viability | PI4K2A block | GALK inh
N#C/C(=C\c1ccccn1)c1ccccn1 | ? | 22µM* | 12% | -2% | -1 | 2%
O=C(c1cccc(S(=O)(=O)N2CCN(c3ccccc3)CC2)c1)N1CCCC(C(F)(F)F)C1 (stereo unspecified) | 13µM* | -1% | / | -19% | -2 | /
O=C(c1cc(-c2ccc(Br)cc2)n[nH]1)N1CCN(S(=O)(=O)c2ccc(Br)cc2)CC1 | -9% | 3% | -1% | -1% | 3 | /
C=CCNC(=S)N/N=C/c1ccc(C)cc1C | 18µM* | 14% | 17% | -3% | 4 | 6%
CC(C)Cn1c([N+](=O)[O-])nc2c1c(=O)[nH]c(=O)n2C | -15% | ? | ? | ? | -10 | /
O=C(OCC1OC(n2cnc3c(N(C(=O)c4ccccc4)C(=O)c4ccccc4)ncnc32)C(O)C1F)c1ccccc1 (stereo unspecified) | 16µM* | 7% | 0% | ? | 8 | -1%
C=CCNc1nc2c(c(=O)n(C)c(=O)n2C)n1CC | -15% | 0% | -3% | 1% | -3 | 0%
O=C(Nc1cccc(F)c1)C1CC(=O)N(c2ccc(Br)cc2)C1 (stereo unspecified) | -7% | 1% | 1% | 1% | 1 | 0%
CCN(Cc1ccccc1)S(=O)(=O)c1ccc(C(=O)Nc2nnc(-c3ccccc3OC)o2)cc1 | 13µM* | 0% | 2% | -22% | 7 | 0%
CCOc1ccc(C(=O)c2cn(Cc3ccc(Cl)cc3)c3cc(OC)c(OC)cc3c2=O)cc1 | ? | 0% | -5% | 15µM* | -1 | /
COc1ccc(N/C=C/C(=O)c2ccccc2)cc1 | ? | 0% | -19% | -6% | ? | 7%
O=[N+]([O-])c1ccc(C[n+]2ccccc2)cc1 | 21µM* | 0% | / | 0% | 2 | /
Cc1ccc(C(=O)Nc2ccc(N3CCN(C(=O)c4ccco4)CC3)cc2)c(Cl)c1 | ? | 0% | -2% | -1% | -21 | 5%
CC(=O)Nc1cccc(NC(=O)CSc2ccc(-c3ccccn3)nn2)c1 | ? | 1% | -4% | -11% | -3 | 0%
CCC[C@H]1[C@@H](N(C)Cc2ccccc2)CC[C@@]23CCCN2C(=O)CCC[C@@H]13 | / | / | / | / | 1 | /
Cc1cc([N+](=O)[O-])ccc1NCc1ccccc1 | 18µM* | 4% | 6% | ? | -5 | 6%
CCCC(c1nnnn1CC1CCCO1)N1CCN(c2cc(Cl)ccc2C)CC1 (stereo unspecified) | 26µM* | 3% | 19% | ? | 0 | 9%
CCC(=O)N1CCN(c2ccc(NC(=O)c3cc4ccccc4o3)cc2Cl)CC1 | ? | -3% | ? | ? | 6 | -1%
O=C(Nc1cccc(C(F)(F)F)c1)c1cc(-c2ccc(Cl)cc2)on1 | -22% | 1% | -26% | 2% | 1 | /
CCC(COC)Oc1cc(NCc2ccccc2)c2ncn(C(C)C)c2c1 (stereo unspecified) | 18µM* | -5% | / | ? | ? | /
CN(Cc1ccc(F)cc1)C(=O)c1cccc(S(=O)(=O)N2CCN(Cc3ccccc3)CC2)c1 | ? | 0% | / | 1% | 3 | /
CN(C)S(=O)(=O)c1cccc(C(=O)N/N=C\c2ccccc2)c1 | / | / | / | / | 5 | /
COc1cccc(Nc2ncccc2C(=O)Nc2ccccc2)c1 | 21µM* | 2% | -7% | ? | -1 | -3%
Fc1ccc(-c2noc3ncnc(NCCc4ccc(Cl)cc4)c23)cc1 | ? | -1% | 17% | 2% | -4 | /
Cc1oc(-c2ccc3c(c2)OCCO3)cc1C(=O)O | 9.2µM* | -1% | ? | -5% | -75* | 12%
SMILES | Nrf2 block | Nrf2 ARE act | miR-21 act | A549 viability | PI4K2A block | GALK inh
O=C(Nc1ccc(F)cc1)Nc1ccc(N2CCCC2)c(S(=O)(=O)Nc2ccccc2Cl)c1 | 23µM* | 3% | ? | ? | 3 | -2%
CC(C)(C)OC(=O)NCCCc1ccc2c(c1)[C@]1(CCC[C@@H](OCc3ccccc3)[C@@H]1NC(=O)CCc1ccccc1)C(=O)N2Cc1ccccc1 | / | / | / | / | -7 | /
Cc1cc(-c2ccccc2)nc2[n+]1CCN2C | 5.2µM* | 0% | 4% | -15% | 2 | 3%
c1csc(-c2nc3ccccn3c2Nc2ccc3c(c2)OCCO3)c1 | 23µM* | 0% | -24% | -22% | -23 | /
O=S1(=O)c2ccc(N3CCCC3)cc2Oc2ccccc2CN1Cc1cn(Cc2ccccc2C(F)(F)F)nn1 | / | / | / | / | -2 | /
O=C(CSc1n[nH]c(-c2ccc(S(=O)(=O)NC3CCCCC3)cc2)n1)N1CCCC1 | 16µM* | 0% | 4% | -13% | -2 | 0%
CCC[C@H]1[C@@H](OC(=O)N2CCN(c3ccccc3)CC2)CC[C@@]23CCCN2C(=O)CCC[C@@H]13 | / | / | / | / | -3 | /
O=C(NC1CCCCC1)c1ccc(CSc2nc3ccncc3n2Cc2ccccc2)cc1 | ? | 7% | 1% | -1% | -1 | /
COC(=O)[C@]12C[C@H](CC(=O)NCc3ccc(C)o3)C(=O)N(Cc3cccc4ccccc34)C1=C[C@H](C(C)C)O[C@@H]2C1CC1 | / | / | / | / | -4 | /
COc1ccc(CC(=O)Nc2cccc(-c3ccc4nncn4n3)c2)cc1OC | 21µM* | 4% | 27% | ? | -9 | 4%
COC(=O)c1ccc(NC(=O)c2ccc(CN3CCOCC3)cc2)cc1 | 9.2µM* | 0% | 3% | -5% | 11 | -1%
Cc1cccc(Cn2c(NCCO)nc3c2c(=O)n(C)c(=O)n3C)c1 | 4.1µM* | 0% | 15% | -19% | 8 | 2%
COc1ccc(CN(C)C(=O)c2cccc(S(=O)(=O)N3CCN(c4ccccc4)CC3)c2)c(OC)c1OC | 10µM* | 2% | / | -20% | -4 | /
COc1cccc(NC(=O)Nc2nc(-c3ccc(OC)c(OC)c3)cs2)c1 | 7.3µM* | -2% | ? | 16µM* | -5 | 0%
CC(C)=CCC/C(C)=C/CC/C(C)=C/CCC(=O)OC/C=C(\C)CCC=C(C)C | / | / | / | / | -2 | /
O=C(CCCl)NCCc1ccccc1 | / | / | / | / | 4 | /
Cc1ccc(NS(=O)(=O)c2ccc3c(c2)CCC(=O)N3)cc1Cl | -3% | / | / | 17% | / | /
COc1ccc2c(c1)c(CC(=O)OC/C=C(\C)CC/C=C(\C)CCC=C(C)C)c(C)n2C(=O)c1ccc(Cl)cc1 | / | / | / | / | -1 | /
CNc1nc2c(c(=O)n(C)c(=O)n2C)n1CCCc1ccccc1 | ? | 0% | 19% | -10% | 3 | -2%
COc1ccc(C(=O)Nc2ccc(OC)c([N+](=O)[O-])c2)cc1Br | 21µM* | 0% | -14% | -26% | -4 | -1%

Screening data (PubChem BioAssay)
